From PubChem BioAssay AID2113 (National Center for Advancing Translational Sciences (NCATS), 2009)
Results filed as inconclusive are left out. The source made the active and inactive calls. The call rests on the fitted dose curve; in most records, active means well fitted curve in either direction with a large enough effect; inconclusive means small, poorly fitted or top-dose-only effect; inactive means no such curve, though single readings can be large or run the other way.

target: Lysosomal alpha-glucosidase (Homo sapiens) (UniProt P10253); assay: Confirmation of Inhibitors and Activators of Human alpha-Glucosidase From Spleen Homogenate; settings: alpha-glucosidase enzyme activity; series mostly up to 60.5 µM
In short: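 Compounds titrated against spleen-homogenate alpha-glucosidase, pH 5.0, 1 mM 4-MU-glucoside substrate, 37 C for 40 min. Fluorescence after pH 10 stop, normalised to no-enzyme and enzyme controls; Hill-equation AC50.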

Potency, inactive:
CCC1OC23CCCCC2C(C#N)(C(=N)O3)C1(C#N)C#N (centres undefined), CC(=O)c1ccc(N2CCN(S(=O)(=O)c3ccc4c(c3)oc(=O)n4C)CC2)cc1, CCCC1(C)Nc2ccccc2-c2nc3ccccc3n21 (centres undefined), COCCNS(=O)(=O)c1ccc2c(c1)n(C)c(=O)n2C
